The list is not random: actives were taken first. Their share in the collection is about 7.2%.
Sm TGR inh: blocks Schistosoma mansoni thioredoxin glutathione reductase; Q962Y6; purified TGR, DTNB reduction, TNB absorbance 405 nm; Potency, µM (top dose mostly 114 µM), most hits filed as inhibitors; hit rate 3% among 360,000; further: nearly all actives have a fitted effect of over 60% in size
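First, TGR (20 nM dispensed) and NADPH were mixed with compound. Second, a 15 min room-temperature incubation followed. Third, further NADPH and then DTNB were added to start the reaction. Finally, TNB absorbance was monitored kinetically.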
Marburg entry inh: Marburg virus entry inhibition | Marburg virus pseudotyped entry inhibition, cell reporter | Potency, µM (highest dose often 37.8 µM), actives largely listed as inhibitors | hit rate 1.8% among 300,000; calls by dose curve; tested in HEK293 cells
HCV inh: blocks hepatitis C virus; Huh7.5.1 HCVcc-Cre infection, luciferase reporter, 44 h; Potency, µM (highest dose often 41.8 µM), actives largely listed as inhibitors; hit rate 3.4% among 340,000; AID 651820
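Reporter virus HCVcc-Cre (~0.5 moi) infects cells exposed to compound; seeding density 1,000 cells/well with 4 h settling beforehand. Luminescence, 15 sec read, taken 44 h post-infection following a 15 min RT substrate incubation.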
LASV entry inh: Lassa virus entry inhibition | AID 540256 | Potency, µM (doses to about 37.9 µM), usual class: inhibitors | Lassa virus pseudotype entry inhibition, cell reporter | hit rate 1.2% among 300,000; calls by dose curve; tested in HEK293 cells; further: nearly all actives have a fitted effect of over 50% in size
RE007 growth inh: less growth of the S. pombe RE007 Vpr strain; S. pombe RE007 Vpr strain, BacTiter-Glo ATP luminescence, 24 h; Potency, µM (doses to about 92.2 µM), most hits filed as inhibitors; hit rate 0.21% among 360,000; AID 651644; active means well fitted falling curve with a large enough effect; inconclusive means small, poorly fitted or top-dose-only effect; inactive means no such curve, though single readings can be large or run the other way; further: nearly all actives have a fitted effect of over 50% in size
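Fission yeast strain RE007, carrying one chromosomally integrated HIV-1 vpr copy, was seeded at OD 0.01 in PMG+AL medium with 23 nL pinned compound. After 24 h at 30 °C and 99% humidity, viability was read by BacTiter-Glo luminescence.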
FMDV antiviral: blocks foot and mouth disease virus. FMDV antiviral cell-based qHTS. Potency, µM (highest dose often 57.9 µM), usual class: inhibitors. hit rate 1.2% among 410,000. AID 1159524; calls by dose curve; tested in HEK293T cells; further: read-out not given here; nearly all actives have a fitted effect of over 45% in size
Numbers stand for hits; 0 = inactive; ? = inconclusive; - = no result shown; [ ] = dose if it differs, or a comment. Unless noted, the call rests on the fitted dose curve; in most records, active means well fitted curve in the direction sought with a large enough effect; inconclusive means small, poorly fitted or top-dose-only effect, or another doubt; inactive means no such curve, though single readings can be large; an effect the other way counts as inactive or inconclusive.

SMILES	Sm TGR inh	Marburg entry inh	HCV inh	LASV entry inh	RE007 growth inh	FMDV antiviral
Cc1ccc(F)cc1CNC(=O)c1sc2ncnc(NCC3CCCO3)c2c1C (stereo unspecified)	-	-	-	-	-	0
O=C(c1ccccc1)N1CCc2ccccc21	0	0	0	0	0	0
Cc1sc2ncnc(N3CCC(C(=O)N(C)CC(=O)Nc4cccc(F)c4)CC3)c2c1C	-	-	-	-	0	18µM
O=C(CN1CCC(n2nnc3cc(C(F)(F)F)ccc32)CC1)NCc1cccs1	0	2.2µM	0	?	0	?
Cc1ccc(NC(=S)NC(=O)/C=C/c2ccco2)c(O)c1	18µM	0	?	0	0	?
O=C(C[n+]1cc(-c2ccc(F)cc2)n2c1CCC2)Nc1nc(-c2ccc(F)cc2)cs1	0	0	?	0	0	0
CNc1nc(OC)nc(N(C#N)CN2C(=O)c3ccccc3S2(=O)=O)n1	0	?	0	0	0	?
CCCC(=O)NCC1(N(C)C)CCCCC1	0	0	-	?	-	0
Cc1cc(Br)ccc1OCCCCN1CCC(C)CC1	0	?	13µM	?	0	0
Cc1cc(C)c2oc(-c3ccc(C)c(NC(=S)NC(=O)/C=C/c4ccco4)c3)nc2c1	?	0	0	?	0	0
COc1ccccc1CNS(=O)(=O)c1ccc(N2CCCC2)cc1Br	-	-	11.2µM	-	0	0
O=C(Nc1nc(-c2ccc3ccccc3c2)cs1)C1CCN(S(=O)(=O)c2cccs2)CC1	0	0	?	?	0	?
O=C(CN1C(=O)COc2ccc(S(=O)(=O)N3CCCCCC3)cc21)N1CCN(c2ccc(F)cc2)CC1	0	0	-	0	-	0
CCSC1=NC2(CCCCC2)Nc2sc3c(c21)CCCC3	56µM	?	?	0	40µM	?
Cc1ccc(C(=O)CCC(=O)Nc2cc(C)ccn2)cc1	0	-	0	-	0	0
CC(C)C1CC(CCNCc2ccc(N(C)C)cc2)(c2ccccc2)CCO1 (stereo unspecified)	0	?	11µM	?	0	0
CCN1CCN(c2cc(N3CCCC3)c(F)cc2[N+](=O)[O-])CC1	0	21µM	?	?	0	0
c1coc(-c2nc3nc4ccccc4nc3n2CC2CCCO2)c1 (stereo unspecified)	50µM	0	0	0	0	0
Cc1sc2ncnc(Sc3nnnn3-c3ccc(Cl)cc3)c2c1C	?	?	0	20.6µM	0	?
CCCN1CCCc2cc(CN)ccc21	14µM	0	?	?	0	?
CCCCOc1nc2ccccc2nc1[C@H](C#N)C(=O)NC1CCCCC1	-	0	-	-	-	-
Cc1ccc(-c2nc(CS(=O)CC(=O)NCCCN3CC(C)CC(C)C3)c(C)o2)cc1 (stereo unspecified)	0	0	?	-	0	0
O=C(C(=O)N1CCOCC1)c1cn(CCCOc2ccccc2)c2ccccc12	-	?	0	0	0	0
O=c1c2c3c(sc2n(Cc2ccccc2F)c(=O)n1-c1ccc(Cl)cc1)CCCC3	0	0	-	0	-	0
CC1CCN(CCCCOc2ccc(Br)cc2)CC1	0	?	11µM	0	0	0
SMILES	Sm TGR inh	Marburg entry inh	HCV inh	LASV entry inh	RE007 growth inh	FMDV antiviral
CCOC(=O)C1(Cc2cccc(OC)c2)CCN(Cc2ccccc2OC)CC1	0	?	?	0	0	?
N#Cc1ccc(NC(=O)COC(=O)C2Cc3ccccc3CN2C(=O)c2ccccc2)cc1 (stereo unspecified)	0	?	10µM	0	0	0
CCOC(=O)CN1C(=O)[C@@]2(CC(C)=C[C@@H](COCc3ccccc3)O2)c2ccccc21	-	0	-	?	-	-
CC(=O)c1ccc(S(=O)(=O)N2Cc3ccccc3CC2C(=O)O)cc1 (stereo unspecified)	11.2µM	0	0	0	0	0
CCOc1ccc(-c2nc(-c3ccc(OC)cc3)no2)cc1OCC	0	0	7.9µM	0	0	0
O=C(NCCc1ccc(Cl)cc1)c1ccc2c(c1)N(Cc1ccc(Cl)cc1)C(=O)CS2	0	?	-	0	-	0
COc1ccc(C(=O)N2CCC(c3nc(-c4ccc(S(=O)(=O)N5CCCC5)cc4)no3)CC2)cc1	0	?	-	0	-	0
Cc1ccc(-c2nc(CSCC(=O)NCCN3CCN(Cc4ccccc4)CC3)c(C)o2)cc1	0	?	13µM	?	0	?
Cn1c(=O)[nH]c(=O)c2c1nc(Br)n2CCC(=O)c1ccccc1	13µM	0	0	0	0	0
O=C(Nc1cccc(C(=O)N2CCCCC2)c1)c1nsc2ccccc12	0	-	-	?	-	0
Cc1ccc2c(c1)S/C(=C\c1cccc[n+]1C)N2CCO	0	-	?	-	?	?
CCc1nc2c(OCc3ccc(Cl)cc3)cccn2c1N(C)C(=O)c1ccncc1	-	-	-	-	0[18.4 µM]	0
COc1ccc(Cn2nnc3c(=O)[nH]c(C4CCCN(C(=O)c5ccccc5Cl)C4)nc32)cc1OC (stereo unspecified)	0	0	-	0	-	0
CCCn1nnc(NC(=O)/C=C/c2ccco2)n1	5.62µM	0	0	0	0	0
